Measurements as given in PubChem BioAssay (EPA / NIEHS).
Results filed as inconclusive are left out. Calls of active or inactive are those of the source. The calls were made as follows, unless noted: active = hit-call score of the fitted dose curve at least 0.9, where 1 is the maximum; inconclusive = response in the unintended direction; inactive = score below 0.9.

Tested on: not listed separately
Assay: IUF_NPC4_neurite_length_120hr: Leibniz Research Institute for Environmental Medicine (IUF) 120-hour Neuronal Morphology Assay for Neurite Length (NPC4) (AID 2284302; active = hit-call score of the fitted dose curve at least 0.9, where 1 is the maximum; inactive = score below 0.9)
Details: not given
Method: IUF_NPC2-5 is a cell-based, multiplexed assay that uses hNPC, a human primary neural progenitor cells, with measurements taken at 72 or 120 hours after chemical dosing in a 96-well plate. Human neural progenitor cells (hNPC) are generated from human fetal brain cortex at gestational week (GW) 16-19. In the neural progenitor cell migration and differentiation assay (NPC2-5), hNPCs grown as spheres are plated on an extracellular matrix and migrate and differentiate out of the sphere core. The processes radial glia migration, neuronal and oligodendrocyte migration as well as neuronal differentiation, neuronal morphology and oligodendrocyte differentiation are studied using automated phase contrast imaging and automated fluorescence imaging in combination with high content image analysis. In parallel, the cell viability is assessed using an alamar blue viability assay and the cytotoxicity using a lactate dehydrogenase dependent membrane integrity assay.IUF_NPC4_neurite_length_120hr is one of 12 assay components measured from the IUF_NPC2-5 assay. The neurite length at 120 hr is the mean length in um of all neurons (see IUF_NPC3_neuronal_differentiation_120hr) that are identified by the skeletonization algorithm in Omnisphero.Data from the IUF_NPC4_neurite_length_120hr component was analyzed at the endpoint IUF_NPC4_neurite_length_120hr in the positive analysis fitting direction relative to DMSO as the negative control and baseline of activity. Using a type of differentiation reporter, gain or loss-of-signal activity can be used to understand developmental effects.
Culture protocol: After the cell expansion period the cells are cultured for up to four weeks in which they are passaged every week as described in 3.6. Between one to three days after passaging spheres at a size of 0.3 mm are picked for the test method. For the assessment of neural progenitor cell migration and differentiation, the spheres are plated on poly-D-lysine/laminin coated 96-well flat bottom plates in differentiation medium (N2) to initiate migration and differentiation. Thereby one 0.3 mm big sphere is plated in the middle of a well. The differentiation medium consists of DMEM and Ham's F12 at a ratio of 3 to 1 supplemented with 1% N2 and 1% penicillin and streptomycin. Within 5 days NPCs radially migrate out of the sphere core and differentiate into radial glia cells (nestin positive), neurons (TUBB3 positive), oligodendrocytes (O4 positive) and astrocytes (GFAP positive). Cultivation during the test method is performed at 37C and 5% CO2 at a ph of 7.2-7.6.Exposure: 0.3 mm big hNPC are plated in the already prepared test conditions. Exposure starts at day 0 of differentiation and is continued over five days of differentiation until the experiment is terminated. Cells are fed with fresh medium at day 3 of differentiation. Therefore, half of the test condition solution (e.g. solvent control or compound dilution) is replaced by freshly prepared test condition solution.Test Method: Migration distance and cytotoxicity is determined after 72 hours based on brightfield images of each well. The assay is terminated by the assessment of cell viability and cytotoxicity as well as cell fixation after 120 h. Immunocytochemistry is performed for Hoechst positive nuclei, TUBB3 positive neurons and O4 positive oligodendrocytes. On the ICC images, migration after 120 hours, neuronal and oligodendrocyte number, neuronal morphology and neuron/oligodendrocyte specific migration is assessed. immunocytochemical staining (ICC) generates an image for each sphere. The plates are scanned using an automated high content imaging device and all nuclei and their positions are determined automatically based on their intensity and size. Images are imported to the Omnisphero software to run the image analysis that measures the following endpoints. The method is set up for 8 test conditions including 7 compound concentrations and one SC. […]

Row | Compound | outcome | AC50
1 | Cc1cc(C(F)(C(F)(F)F)C(F)(F)F)ccc1NC(=O)c1cccc(I)c1C(=O)NC(C)(C)CS(C)(=O)=O | inactive | –
2 | Cc1ccccc1OP(=O)(Oc1ccccc1C)Oc1ccccc1C | inactive | –
3 | O=S1OC[C@@H]2[C@H](CO1)[C@]1(Cl)C(Cl)=C(Cl)[C@@]2(Cl)C1(Cl)Cl (some centres undefined) | inactive | –
4 | CS(=O)(=O)c1ccc(C(=O)C2C(=O)CCCC2=O)c(Cl)c1COCC(F)(F)F | inactive | –
5 | CC(C)[C@@H](Nc1ccc(C(F)(F)F)cc1Cl)C(=O)OC(C#N)c1cccc(Oc2ccccc2)c1 (some centres undefined) | inactive | –
6 | CCOCn1c(-c2ccc(Cl)cc2)c(C#N)c(Br)c1C(F)(F)F | – | 14.4 µM (active)
7 | CNC(=O)CSP(=O)(OC)OC | inactive | –
8 | OC(Cc1ccccc1Cl)(Cn1[nH]cnc1=S)C1(Cl)CC1 (centres undefined) | – | 36.1 µM (active)
9 | CC1(C)[C@H](C(=O)O[C@H](C#N)c2cccc(Oc3ccccc3)c2)[C@@H]1/C=C(\Cl)C(F)(F)F | inactive | –

Read-out: CD69, CD69 (gene 969)
Assay: BSK_LPS_CD69: BioMAP Diversity Plus: LPS Assay for CD69 Biomarker Activity (AID 2284303; active = hit-call score of the fitted dose curve at least 0.9, where 1 is the maximum; inactive = score below 0.9)
Details: primary human HUVEC with PBMC
Method in brief: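 CD69 surface levels were read by ELISA after 24 h chemical treatment of an LPS-stimulated HUVEC plus PBMC co-culture; positive-direction fit against DMSO vehicle.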

Row | Compound | outcome
10 | OCCCCO | inactive
11 | O=C(Cc1ccccc1)OCCc1ccccc1 | inactive
12 | CCCCOC(=O)COC(=O)c1ccccc1C(=O)OCCCC | inactive

Tested on: not listed separately
Assay: IUF_NPC5_oligodendrocyte_differentiation_120hr: Leibniz Research Institute for Environmental Medicine (IUF) 120-hour Oligodendrocyte Differentiation Assay (NPC5) (AID 2284304);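 also: share of O4-positive cells among Hoechst nuclei found by CNN image analysis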
Details: not given
Method in brief: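 Human fetal neural progenitor spheres (0.3 mm) plated on poly-D-lysine/laminin in N2 differentiation medium and exposed for 120 h at 7 concentrations, with half-medium renewal at day 3. O4-positive cells identified by CNN, expressed as percent of Hoechst nuclei.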

Row | Compound | AC50 | outcome
13 | Cc1cc(C(F)(C(F)(F)F)C(F)(F)F)ccc1NC(=O)c1cccc(I)c1C(=O)NC(C)(C)CS(C)(=O)=O | 4.22 µM (active) | –
14 | Cc1ccccc1OP(=O)(Oc1ccccc1C)Oc1ccccc1C | 6.47 µM (active) | –
15 | O=S1OC[C@@H]2[C@H](CO1)[C@]1(Cl)C(Cl)=C(Cl)[C@@]2(Cl)C1(Cl)Cl (some centres undefined) | 0.789 µM (active) | –
16 | CS(=O)(=O)c1ccc(C(=O)C2C(=O)CCCC2=O)c(Cl)c1COCC(F)(F)F | – | inactive
17 | CC(C)[C@@H](Nc1ccc(C(F)(F)F)cc1Cl)C(=O)OC(C#N)c1cccc(Oc2ccccc2)c1 (some centres undefined) | 3.8 µM (active) | –
18 | CCOCn1c(-c2ccc(Cl)cc2)c(C#N)c(Br)c1C(F)(F)F | 5.56 µM (active) | –
19 | OC(Cc1ccccc1Cl)(Cn1[nH]cnc1=S)C1(Cl)CC1 (centres undefined) | 0.507 µM (active) | –
20 | CC1(C)[C@H](C(=O)O[C@H](C#N)c2cccc(Oc3ccccc3)c2)[C@@H]1/C=C(\Cl)C(F)(F)F | 0.983 µM (active) | –

Tested on: not listed separately
Assay: IUF_NPC4_neurite_area_120hr: Leibniz Research Institute for Environmental Medicine (IUF) 120-hour Neuronal Morphology Assay for Neurite Area (NPC4) (AID 2284305)
Details: not given
Method in brief: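 Neurite area (pixels, nuclei excluded) of TUBB3-positive neurons from hNPC spheres differentiating 5 days under continuous exposure at 37 C, 5% CO2. High-content imaging; loss of signal versus DMSO control across 7 concentrations.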

Row | Compound | outcome | AC50
21 | Cc1cc(C(F)(C(F)(F)F)C(F)(F)F)ccc1NC(=O)c1cccc(I)c1C(=O)NC(C)(C)CS(C)(=O)=O | inactive | –
22 | Cc1ccccc1OP(=O)(Oc1ccccc1C)Oc1ccccc1C | inactive | –
23 | O=S1OC[C@@H]2[C@H](CO1)[C@]1(Cl)C(Cl)=C(Cl)[C@@]2(Cl)C1(Cl)Cl (some centres undefined) | inactive | –
24 | CS(=O)(=O)c1ccc(C(=O)C2C(=O)CCCC2=O)c(Cl)c1COCC(F)(F)F | inactive | –
25 | CC(C)[C@@H](Nc1ccc(C(F)(F)F)cc1Cl)C(=O)OC(C#N)c1cccc(Oc2ccccc2)c1 (some centres undefined) | inactive | –
26 | CCOCn1c(-c2ccc(Cl)cc2)c(C#N)c(Br)c1C(F)(F)F | – | 13.4 µM (active)
27 | CNC(=O)CSP(=O)(OC)OC | inactive | –
28 | OC(Cc1ccccc1Cl)(Cn1[nH]cnc1=S)C1(Cl)CC1 (centres undefined) | – | 40.3 µM (active)
29 | CC1(C)[C@H](C(=O)O[C@H](C#N)c2cccc(Oc3ccccc3)c2)[C@@H]1/C=C(\Cl)C(F)(F)F | inactive | –
